Screening data: PubChem, Sanford-Burnham Center for Chemical Genomics
Shown are actives, neighbours in structure and some others; about 2.5% of the full set was active somewhere.
H9c2 TAG inh – reduces triacylglycerol accumulation in H9c2 cells; hit rate 0.66% among 230,000; Nile Red lipid (TAG) fluorescence; cells loaded with 200 µM oleic acid; inhibition, % at 12.5 µM;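 active = pattern-corrected inhibition of lipid staining of at least 50% with the nuclear-stain viability signal not falling by more than 50%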
CRFBP-R2 agonist – agonists of human CRF-binding protein/CRF-R2 receptor complex; activation, % at 13.2 µM; AID 588473; hit rate 0.46% among 350,000; HEK293 CRF-R2/CRF-BP, calcium dye fluorescence (FLIPR); percent of saturating CRF peptide response;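 active = activation of at least 50%, plus an integration ratio under a set limit after plate pattern correction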
H9c2 protect – myocardial damage modulation in H9c2 cells; H9c2 cardiomyocytes, H2O2 injury protection, ATPLite, 2 h; protection from H2O2 cell death, % at 20 µM; hit rate 0.63% among 360,000;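 active = compounds giving at least 50% protection of heart cells from peroxide-induced death in the single-dose screen, raw or plate-pattern-corrected value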
hiPSC survival – enhancers of human iPSC single-cell survival; hiPSC single-cell survival, ATPlite luminescence; 100% = ROCK inhibitor wells, 0% = DMSO; hit rate 0.044% among 360,000; survival enhancement, % at 20 µM; in the data active = survival enhancement above about 18%;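 also: cells exposed to compounds for 16 hours before the ATP read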
CRFBP-R2 block – blocks CRF-induced signaling of the CRF-BP/CRF-R2 complex; hit rate 0.59% among 350,000; AID 588475; inhibition, % at 11.8 µM; HEK293 CRF-R2/CRF-BP, CRF-induced calcium fluorescence;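 active = inhibition of the ligand-induced calcium signal above about 50% at the single tested concentration, limit read from the data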
SKN-1 block – blocks SKN-1 activity in C. elegans | hit rate 0.49% among 360,000 | C. elegans VP596 Pgst-4::GFP/RFP ratio, acrylamide-induced, 24 h | inhibition, % at 21.8 µM;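 active = interference check ratio from 0.5 to 1.5 plus GFP to RFP signal ratio inhibition reaching or exceeding a fixed threshold, cut at about 30% in these data, passing the limit was not always enough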
TAG conf – confirmation of triacylglycerol accumulation inhibitors | shares compounds with H9c2 TAG inh | H9c2 lipid accumulation, Nile Red fluorescence; cells loaded with 200 µM oleic acid | inhibition, % at 12.5 µM | hit rate 71% among 990 | AID 651629;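 active = mean inhibition across replicates of 40% or more; inactive = mean inhibition below 40%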
Large screens that a line does not name were inactive (follow-up assays come after a bar, where shown).

CC(=O)Nc1cccc(-c2csc(C(O)c3ccc(F)cc3)n2)c1 (stereo not drawn)	none (no result: CRFBP-R2 agonist, CRFBP-R2 block)
CCOC(=O)C1CCCN1C(=O)c1ccc(OC)c(Br)c1 (stereo not drawn)	none
CCCCNC(=O)C1c2ccccc2OCC(=O)N1Cc1ccccn1 (stereo not drawn)	none (no result: H9c2 TAG inh, CRFBP-R2 agonist, H9c2 protect, CRFBP-R2 block)
OC(c1ccc(F)c(F)c1)c1ncc(-c2ccc(F)cc2)[nH]1 (stereo not drawn)	none (no result: CRFBP-R2 agonist, CRFBP-R2 block)
COc1cc2c(cc1OC)/C(=C/C(=O)c1cccc([N+](=O)[O-])c1)NCC2	none (no result: H9c2 TAG inh)
Cc1[nH]c2ccccc2c1/C=N/NS(=O)(=O)c1ccccc1	none
COc1ccc(NC2CCCN(C(=O)c3cc(CC(C)C)nc(N)n3)C2)cc1 (stereo not drawn)	none (no result: H9c2 TAG inh)
COc1ccc(-c2ccc3[nH]c4c(c3c2)CCN2C[C@@H]([C@H](C)OC(=O)Nc3cc(Cl)cc(Cl)c3)[C@@H](N(C)C(=O)Nc3cc(Cl)cc(Cl)c3)C[C@@H]42)cc1	H9c2 TAG inh 73 | TAG conf 84
COc1ccc(C#Cc2ccc3c(c2)O[C@@H](CN(C)C(=O)Nc2cccc(OC)c2)[C@H](C)CN([C@@H](C)CO)S3(=O)=O)cc1	H9c2 TAG inh 77 | TAG conf 82
COc1ccc(NC(=O)O[C@@H](C)[C@@H]2CN3CCc4c([nH]c5ccc(-c6ccc(OC)cc6)cc45)[C@@H]3C[C@@H]2N(C)C(=O)Nc2ccc(OC)cc2)cc1	H9c2 TAG inh 72 | TAG conf 72
CCC1(O)CC2CN(CCc3c([nH]c4ccccc34)C(C(=O)OC)(c3cc4c(cc3OC)N(C=O)C3C(O)(C(=O)OC)C(OC(C)=O)C5(CC)C=CCN6CCC43C65)C2)C1 (stereo not drawn)	H9c2 TAG inh 52 | TAG conf 57
CNC(=S)NN=C(C)CCCC(C)=NNC(=S)NC	H9c2 TAG inh 70.7 | TAG conf 95.0
O=C(N/N=C/c1ccc(Cl)cc1)c1n[nH]c2c1CCCC2	H9c2 TAG inh 59 | TAG conf inactive
CCN(C(=O)CSc1nnc(NCCOC)s1)c1c(N)n(Cc2ccccc2)c(=O)[nH]c1=O	none
Cc1cc(Cl)ccc1-c1nc(NC(C)C)nc2ccsc12	none (no result: CRFBP-R2 agonist, CRFBP-R2 block)
COC(=O)C1=CN(c2ccc3c(c2)OCO3)C(N)=C(C#N)C1c1ccc(-c2ccccc2)cc1 (stereo not drawn)	none (no result: H9c2 TAG inh, CRFBP-R2 agonist, H9c2 protect, hiPSC survival, CRFBP-R2 block)
COCCNc1nc(NCc2ccc(NC(C)=O)cc2)c2sc(-c3ccccc3)cc2n1	H9c2 TAG inh 53 (no result: CRFBP-R2 agonist, CRFBP-R2 block) | TAG conf 123
CCN(CC)CCCN(C(=O)c1cccs1)c1nc(-c2ccc(OC)cc2)cs1	H9c2 TAG inh 55 | TAG conf 47
CC(=O)NC(c1cccs1)c1cc(F)c2cccnc2c1O (stereo not drawn)	none
Cc1cc(C(=O)CSc2nnc(NCc3ccccc3)s2)c(C)n1C	H9c2 TAG inh 51 | TAG conf inactive
CCOc1ccc(OCC)c(NC(=O)CN(c2ccc(C)cc2)S(=O)(=O)c2c(C)noc2C)c1	H9c2 TAG inh 53 | TAG conf 46
O=C(O)CCN1C(=O)/C(=C/c2ccc(-c3nc4ccccc4s3)o2)SC1=S	none (no result: H9c2 TAG inh)
O=C(NCC1CC1)c1onc(CSc2ccncc2)c1C(=O)NCC1CC1	H9c2 TAG inh 50 | TAG conf inactive
N#CC1c2ccccc2C=CN1C(=O)N(c1ccccc1)c1ccccc1 (stereo not drawn)	none
O=C(/C=C/c1ccccc1)Oc1cccc2cccnc12	H9c2 TAG inh 50 | TAG conf inactive
CC(=O)Nc1c2c3c(cccc3n(C)c1=O)C(=O)c1ccccc1-2	none
O=C(CSc1ncnc2c1oc1ccccc12)Nc1ccccc1F	none
c1ccc(N(c2ccccc2)c2nc(N3CCCC3)nc(-n3ccnc3)n2)cc1	H9c2 TAG inh 60.0 | TAG conf 43.3
COc1ccccc1NC(=O)c1ccccc1S(=O)(=O)c1ccc([N+](=O)[O-])cc1	H9c2 TAG inh 53.9 | TAG conf inactive
CCOc1ccc(C2=Nc3ccccc3C(c3ccc(N4CCOCC4)cc3)=NN2)cc1	H9c2 TAG inh 73.4 | TAG conf 52.8
CCOc1ccc2nc(NC(=O)CN3CCN(C)CC3)sc2c1	H9c2 TAG inh 67.6 | TAG conf inactive
COC(=O)c1c(NC(NC(=O)c2ccccc2)(C(F)(F)F)C(F)(F)F)sc2c1CCN(C)C2	none (no result: H9c2 TAG inh)
O=C1C2C3C=CC(C3)C2C(=O)N1Cc1cccnc1 (stereo not drawn)	none (no result: H9c2 TAG inh)
COc1cc(CNC[C@H]2O[C@@H](n3ccc(N)nc3=O)[C@H](O)[C@@H]2O)ccc1OCc1ccc(C)cc1	none
